Active and inactive are the calls of the source. Unless noted, no rule for the calls is given here.
Assays:
[1] = compounds binding Alexa647 anti-His antibody – biochemical, small-molecule microarray, 635 nm fluorescence, artefact control for SMM control protein annotation, primary screen (AID 1128); conditions: higher = more signal;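 also: score merges feature fluorescence with signal-to-noise for each printed compound spot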
[2] = test system: Human papillomavirus type 1a E7 protein (residues 1-88); experiment: HPV1a E7 small-molecule binders, primary screen, biochemical, small-molecule microarray, residues 1-88, 635 nm (AID 1129); conditions: small-molecule microarray binding, fluorescence 635 nm; higher = more signal
[3] = molecular target: Focal adhesion kinase 1 (Homo sapiens) (UniProt Q05397); experiment: PTK2 protein binding on printed compound slides – biochemical, small-molecule microarray, 635/667 nm fluorescence, BSA, DTT, primary screen (AID 1130); conditions: 635 nm fluorescence, higher = more signal;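 also: composite of spot emission at 667 nm and signal to noise over triplicate slides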
[4] = test system: Fibrinogen (Alexa647-labelled); experiment: Alexa647-fibrinogen binding to printed small molecules – biochemical, small-molecule microarray, 635/667 nm fluorescence, artefact control for SMM control-protein annotation, profiling panel (AID 1131); conditions: fibrinogen-A647 binding fluorescence, higher = more signal;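 also: z-score merges 667 nm fluorescence with per-spot signal-to-noise over triplicate slides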
[5] = molecular target: Follistatin (Homo sapiens) (UniProt P19883); experiment: FST protein binding to printed compounds – biochemical, small-molecule microarray, 635/667 nm fluorescence, primary screen (AID 1132); conditions: 635 nm fluorescence, higher = more signal
[6] = molecular target: Fibroblast growth factor 2 (Homo sapiens) (UniProt P09038); experiment: basic fibroblast growth factor binding to printed compounds – biochemical, small-molecule microarray, 635/667 nm fluorescence, primary screen (AID 1133); conditions: FGF2, fluorescence 635/667, higher = more signal
[7] = JC-1 mitochondrial potential readout, lung cancer cells – cell-based, A549, JC-1 fluorescence, basal, 24 h, 100 nL, profiling panel (AID 1138); conditions: higher = more signal;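 also: A549 lung adenocarcinoma cells under basal conditions with no added stimulus; test concentration not given here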
Lefty1 = Lefty1 protein binding to printed compounds – biochemical, small-molecule microarray, 635/667 nm fluorescence, primary screen (AID 1139); conditions: fluorescence 635/667, higher = more signal
[8] = test system: wheat germ agglutinin (Triticum aestivum), Alexa647-labelled; experiment: Alexa647-WGA lectin binding to printed small molecules – biochemical, small-molecule microarray, 635/667 nm fluorescence, artefact control for SMM control-protein annotation, profiling panel (AID 1140); conditions: WGA-A647 binding, 635 nm fluorescence, higher = more signal;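 also: score merges 667 nm feature emission with signal to noise over triplicate slides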
[9] = molecular target: Luciferin 4-monooxygenase (Photinus pyralis) (UniProt P08659); experiment: inhibition of purified Photinus pyralis luciferase – biochemical, luminescence, purified enzyme, 2006 set, primary screen (AID 1141); conditions: purified firefly luciferase, SteadyGlo luminescence, 30 min; higher = more signal, called active from +8 up or from −8 down;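 also: cell-free assay with purified firefly luciferase at 100 ng per well in PBS; test concentration not given here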
[10] = test system: Wnt5a (protein binding on small-molecule microarray); experiment: small molecules binding Wnt5a protein – biophysical, small-molecule microarray, 635/667 nm fluorescence, primary screen (AID 1142); conditions: 635 nm fluorescence, higher = more signal;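 also: fluorescence read at 667 nm with signal to noise per printed feature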
[11] = ATP-based viability of Huh7 replicon cells – cell-based, CellTiter-Glo luminescence, basal, 48 h, cytotoxicity control for HCV replication inhibitor project, primary screen (AID 1143); conditions: higher = more signal, called active from +8 up or from −8 down;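 also: Huh7 hepatoma cells carrying a hepatitis C replication reporter with no stimulus; test concentration not given here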
[12] = Pseudomonas biofilm growth suppression – PAO1 strain, BacTiter-Glo luminescence, LB-PBS, primary screen (AID 1144); conditions: P. aeruginosa PAO1 biofilm, 12 h, higher = more signal
[13] = basal CRE-LacZ reporter activity in PC12 – cell-based, unstimulated, primary screen (AID 1145); conditions: no forskolin, luminescence, 4.5 h, higher = more signal, called active from +8 up or from −8 down
[14] = forskolin-driven CRE-LacZ activity in PC12 – cell-based, CRE-LacZ reporter, forskolin-stimulated, primary screen (AID 1146); conditions: luminescence, 4.5 h, higher = more signal, called active from +8 up or from −8 down;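 also: PC12 cells with 6xCRE LacZ reporter stimulated by forskolin 10 µM; beta-galactosidase reporter signal reflecting CREB driven transcription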
[15] = molecular target: Streptavidin (Streptomyces avidinii) (UniProt P22629); experiment: compounds binding control protein streptavidin – biophysical, small-molecule microarray, 635/667 nm fluorescence, artefact control for SMM compound annotation, primary screen (AID 1147); conditions: higher = more signal;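 also: signal reflects streptavidin binding to arrayed compounds as a control protein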
[16] = probe aInhba binding on compound microarray – biochemical, small-molecule microarray, 635/667 nm fluorescence, primary screen (AID 1148); conditions: higher = more signal;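 also: score merges 667nm spot fluorescence with signal-to-noise for antibody binding to printed compounds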
Torsin-1A (Homo sapiens) [17] = molecular target: Torsin-1A (Homo sapiens) (UniProt O14656); experiment: TOR1A wild-type binding on microarray – cell lysate, small-molecule microarray, lysate, 635/667 nm, primary screen (AID 1149); conditions: COS7 hTOR1A-WT lysate, 635 nm fluorescence, higher = more signal
Torsin-1A (Homo sapiens) [18] = molecular target: Torsin-1A (Homo sapiens) (UniProt O14656); experiment: torsin A mutant lysate binding on microarrays – cell lysate, small-molecule microarray, COS7 lysate, 635/667 nm fluorescence, primary screen (AID 1150); conditions: COS7 hTOR1A mutant lysate, 635 nm fluorescence, higher = more signal;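 also: score pools 667 nm emission and signal to noise measuring lysate protein binding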
[19] = test system: Sonic hedgehog protein (Shh); experiment: Sonic hedgehog microarray binding compounds – biochemical, small-molecule microarray, 635/667 nm fluorescence, primary screen (AID 1151); conditions: 635 nm fluorescence, higher = more signal;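 also: Shh protein binding to compounds spotted on small-molecule microarray slides; score combines spot fluorescence intensity with signal-to-noise across triplicate slides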

Chain of Fibroblast growth factor 2 (Homo sapiens) (P09038 whole entry, looked up): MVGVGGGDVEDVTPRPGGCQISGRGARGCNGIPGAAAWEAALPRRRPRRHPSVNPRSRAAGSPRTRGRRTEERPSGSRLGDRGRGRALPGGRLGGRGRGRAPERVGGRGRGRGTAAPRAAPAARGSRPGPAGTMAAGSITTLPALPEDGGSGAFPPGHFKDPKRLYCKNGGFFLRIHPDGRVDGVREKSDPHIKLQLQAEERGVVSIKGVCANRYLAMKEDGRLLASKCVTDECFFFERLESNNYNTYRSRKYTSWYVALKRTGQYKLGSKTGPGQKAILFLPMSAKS
Chain of Follistatin (Homo sapiens) (P19883 whole entry, looked up): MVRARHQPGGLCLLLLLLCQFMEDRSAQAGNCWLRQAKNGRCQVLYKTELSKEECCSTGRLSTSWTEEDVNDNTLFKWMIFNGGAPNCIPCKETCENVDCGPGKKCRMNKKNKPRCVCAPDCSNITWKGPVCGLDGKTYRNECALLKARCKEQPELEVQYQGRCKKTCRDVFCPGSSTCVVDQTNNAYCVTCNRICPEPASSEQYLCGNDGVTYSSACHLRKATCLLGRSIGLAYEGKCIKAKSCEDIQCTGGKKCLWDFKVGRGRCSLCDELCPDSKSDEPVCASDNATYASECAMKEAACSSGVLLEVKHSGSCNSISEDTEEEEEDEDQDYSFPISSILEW
Chain of Streptavidin (Streptomyces avidinii) (P22629 whole entry, looked up): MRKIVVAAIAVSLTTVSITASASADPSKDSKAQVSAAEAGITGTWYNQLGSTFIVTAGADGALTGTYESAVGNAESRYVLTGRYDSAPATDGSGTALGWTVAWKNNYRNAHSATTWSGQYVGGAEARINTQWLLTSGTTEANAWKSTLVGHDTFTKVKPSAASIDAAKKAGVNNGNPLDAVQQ
Chain of Luciferin 4-monooxygenase (Photinus pyralis) (P08659 whole entry, looked up): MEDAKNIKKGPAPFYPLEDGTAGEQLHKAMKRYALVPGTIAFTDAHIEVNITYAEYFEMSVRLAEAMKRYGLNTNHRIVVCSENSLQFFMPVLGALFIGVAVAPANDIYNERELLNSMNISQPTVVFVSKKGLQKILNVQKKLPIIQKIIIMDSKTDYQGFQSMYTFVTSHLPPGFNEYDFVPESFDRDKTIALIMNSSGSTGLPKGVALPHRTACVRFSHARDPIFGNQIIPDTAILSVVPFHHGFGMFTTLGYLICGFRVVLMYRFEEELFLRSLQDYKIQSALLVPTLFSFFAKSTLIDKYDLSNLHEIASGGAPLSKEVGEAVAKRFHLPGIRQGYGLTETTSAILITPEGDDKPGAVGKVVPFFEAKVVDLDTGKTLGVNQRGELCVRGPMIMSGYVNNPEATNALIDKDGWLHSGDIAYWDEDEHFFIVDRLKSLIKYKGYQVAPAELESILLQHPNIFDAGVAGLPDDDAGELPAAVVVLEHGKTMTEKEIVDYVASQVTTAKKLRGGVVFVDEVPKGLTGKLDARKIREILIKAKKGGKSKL
Chain of Torsin-1A (Homo sapiens) (O14656 whole entry, looked up): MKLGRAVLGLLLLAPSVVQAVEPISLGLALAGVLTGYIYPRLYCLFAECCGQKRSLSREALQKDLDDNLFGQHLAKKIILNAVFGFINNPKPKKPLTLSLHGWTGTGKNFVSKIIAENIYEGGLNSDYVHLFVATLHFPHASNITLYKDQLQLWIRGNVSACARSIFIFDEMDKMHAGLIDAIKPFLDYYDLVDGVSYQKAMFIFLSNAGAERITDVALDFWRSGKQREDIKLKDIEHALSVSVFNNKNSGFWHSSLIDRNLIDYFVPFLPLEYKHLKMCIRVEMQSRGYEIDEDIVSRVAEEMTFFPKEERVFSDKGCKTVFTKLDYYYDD
Chain of Focal adhesion kinase 1 (Homo sapiens) (Q05397 whole entry, looked up): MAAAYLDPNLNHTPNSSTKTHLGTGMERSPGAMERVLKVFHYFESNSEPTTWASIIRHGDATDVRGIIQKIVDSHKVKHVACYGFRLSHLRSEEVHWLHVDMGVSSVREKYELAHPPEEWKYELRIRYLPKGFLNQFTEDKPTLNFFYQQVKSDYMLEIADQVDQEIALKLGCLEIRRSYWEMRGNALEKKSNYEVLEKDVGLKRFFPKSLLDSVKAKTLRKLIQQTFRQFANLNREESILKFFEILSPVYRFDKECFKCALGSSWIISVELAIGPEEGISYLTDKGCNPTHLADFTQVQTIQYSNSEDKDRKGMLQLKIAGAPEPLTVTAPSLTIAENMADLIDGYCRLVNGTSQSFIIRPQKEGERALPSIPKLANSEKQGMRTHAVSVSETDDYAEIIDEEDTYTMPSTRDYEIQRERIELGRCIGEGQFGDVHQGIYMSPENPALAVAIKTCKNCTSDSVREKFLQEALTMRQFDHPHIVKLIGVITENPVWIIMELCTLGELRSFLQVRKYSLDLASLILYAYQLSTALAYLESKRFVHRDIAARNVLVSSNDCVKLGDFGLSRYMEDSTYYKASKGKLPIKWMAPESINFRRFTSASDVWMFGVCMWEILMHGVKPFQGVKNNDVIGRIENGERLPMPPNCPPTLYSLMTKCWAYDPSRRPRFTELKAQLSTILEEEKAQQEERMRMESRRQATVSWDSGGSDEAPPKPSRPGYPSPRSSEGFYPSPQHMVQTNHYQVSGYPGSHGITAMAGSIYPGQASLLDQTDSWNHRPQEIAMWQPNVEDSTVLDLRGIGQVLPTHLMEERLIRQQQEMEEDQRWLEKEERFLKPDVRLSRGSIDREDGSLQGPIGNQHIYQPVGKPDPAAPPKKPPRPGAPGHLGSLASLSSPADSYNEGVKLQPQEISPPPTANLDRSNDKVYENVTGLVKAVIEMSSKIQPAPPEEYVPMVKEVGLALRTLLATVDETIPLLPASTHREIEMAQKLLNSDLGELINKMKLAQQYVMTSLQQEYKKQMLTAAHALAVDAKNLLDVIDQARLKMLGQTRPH

Row | SMILES | composite z-score [1] | composite z-score [2] | composite z-score [3] | composite z-score [4] | composite z-score [5] | composite z-score [6] | z-score [7] | composite z-score (Lefty1) | composite z-score [8] | z-score [9] | composite z-score [10] | z-score [11] | z-score [12] | z-score [13] | z-score [14] | composite z-score [15] | composite z-score [16] | composite z-score (Torsin-1A (Homo sapiens) [17]) | composite z-score (Torsin-1A (Homo sapiens) [18]) | composite z-score [19]
1 | CCOC(=O)[C@H](CC(C)C)NC(=O)CCC1CC(OC(=O)NCCc2ccc(F)cc2)CC2(CCCC(COC(=O)NCCCN3CCCC3=O)O2)O1 (stereo not given in full) | 0.969 | 0.635 | 0.0501 | 0.958 | 1.25 | 0.304 | -0.114 | 0.766 | 0.205 | 0.564 (inactive) | 0.189 | 0.378 (inactive) | -0.31 (inactive) | 0.109 (inactive) | 0.319 (inactive) | 0.484 | -0.0195 | 1.66 | 0.1 | 0.894
2 | O=C1C2=CC[C@H]3C(=O)N(c4ccc(F)cc4F)C(=O)[C@H]3[C@H]2[C@H](O)[C@@H]2O[C@H]12 | 0.0402 | 0.679 | -0.059 | 0.0936 | 0.397 | 0.34 | 0.0712 | 0.616 | -0.0273 | -0.51 (inactive) | 0.28 | 0.612 (inactive) | -0.845 (inactive) | -0.202 (inactive) | 0.305 (inactive) | 0.447 | -0.0221 | 0.528 | 0.308 | 0.389
3 | CCCNC(=O)OC[C@H]1O[C@H](CCON=C[C@@H](NS(=O)(=O)c2ccc(C)cc2)[C@H](C)C=CCC(=O)OC)C=C[C@@H]1Oc1ccc(OC)cc1 | -0.114 | 0.136 | 0.459 | 0.0865 | -0.0546 | -0.102 | 0.188 | 0.0275 | 0.391 | -0.21 (inactive) | -0.208 | -1.47 (inactive) | 0.169 (inactive) | 3.17 (inactive) | 0.26 (inactive) | -0.0974 | 0.316 | 0.0067 | 0.488 | -0.0635
4 | COC(=O)C(C(=O)OC)C1CCCC(=O)C1 (stereo not given) | 0.252 | 0.433 | 0.193 | 0.372 | 0.326 | 0.692 | -1.13 | 0.804 | 0.173 | 0.138 (inactive) | -0.155 | -0.509 (inactive) | -0.619 (inactive) | -0.886 (inactive) | -0.0388 (inactive) | 0.402 | -0.274 | 0.622 | 1.42 | 0.769
5 | CCOC(=O)CCN1C(=O)[C@H]2[C@H]3[C@H](O)[C@H](O)CC(=NOCC=C(C)CCC=C(C)C)[C@H]3CC[C@H]2C1=O | -1.12 | -0.251 | -0.0341 | -0.161 | -0.975 | 0.404 | 0.64 | -0.893 | -0.503 | 0.0499 (inactive) | 0.0888 | -0.148 (inactive) | 1.18 (inactive) | 0.153 (inactive) | 0.462 (inactive) | 0.344 | 0.12 | 0.703 | 0.355 | -0.423
6 | CCOC(=O)CCN1C(=O)[C@H]2[C@H]3[C@H](O)[C@H](O)CC(=NO[C@@H]4O[C@H](CO)[C@@H](O)[C@H](O)[C@H]4O)[C@@H]3CC[C@H]2C1=O | 0.818 | 1.12 | 0.118 | 0.854 | 1.22 | 1.22 | -0.102 | 1.4 | 0.829 | -0.115 (inactive) | 0.231 | -0.784 (inactive) | 1.24 (inactive) | -0.748 (inactive) | 1.17 (inactive) | 0.036 | 0.0173 | 1.87 | 1.12 | 1.62
7 | CCOC(=O)[C@H](Cc1ccccc1)NC(=O)CCC1CC(OC(=O)NCc2ccc3c(c2)OCO3)CC2(CCCC(COC(=O)NCCCN3CCCC3=O)O2)O1 (stereo not given in full) | 0.556 | 0.959 | 0.28 | 0.87 | 0.72 | 0.537 | 0.232 | 0.428 | 0.305 | 1.12 (inactive) | 0.0512 | -1.98 (inactive) | 0.14 (inactive) | 1.01 (inactive) | -0.257 (inactive) | 0.669 | -0.0736 | 0.408 | 0.078 | 1.53
8 | CO[C@H]1COC(=O)CCC[C@H](C)[C@@H](OC)COC(=O)CC=C[C@@H]1C | 1.36 | -0.117 | -0.246 | -0.0891 | 0.393 | 0.638 | -0.86 | 0.562 | -0.181 | 0.949 (inactive) | -0.0982 | -0.0992 (inactive) | 0.132 (inactive) | -0.394 (inactive) | -0.24 (inactive) | -0.256 | -0.128 | 0.0956 | 0.861 | 1.34
9 | CO[C@H]1COC(=O)CC=C[C@@H](C)COC(=O)[C@H]2CCCN2C(=O)CC=C[C@H]1C | -0.19 | -1.54 | -0.0701 | -1.05 | 1.46 | 1.96 | 1.06 | 1.68 | -0.604 | -1.32 (inactive) | 0.203 | 0.0653 (inactive) | 0.106 (inactive) | -0.837 (inactive) | -1.05 (inactive) | -0.547 | -0.108 | 2.24 | 2.95 | 1.79
10 | CC(=O)OC[C@H]1O[C@H](C#CCC2CCCCC2)C=C[C@@H]1OC(C)=O | 0.502 | 0.916 | -0.146 | 0.672 | 0.675 | 0.339 | 0.587 | 0.513 | 0.371 | -2.68 (inactive) | 0.293 | -2.43 (inactive) | 0.135 (inactive) | 0.105 (inactive) | 0.483 (inactive) | 0.176 | -0.0589 | 0.419 | 0.96 | 1.17

Source: PubChem BioAssay
